# Where “and” joins values, the source holds several entries; their conditions need not be identical. Identical values can stand only once. Results filed as inconclusive are left out. Where a call stands in place of a potency, no number is given. More than one record can exist for a structure, and the calls need not agree. Calls of active or inactive are those of the source. Unless noted, calls follow the shape of the dose curve; as a rule, active = well fitted curve in the direction sought with a large enough effect in the repeat runs; inconclusive = weak or mixed curves; inactive = no such curve, though single readings can be large; an effect the other way counts as inactive or inconclusive.
# Assays:
# [1] = qHTS assay to identify small molecule antagonists of the vitamin D receptor (VDR) signaling pathway - cell viability counter screen (AID 743225); also: nearly all actives have a fitted effect of over 50% in size; also: potency is read from the fitted curve at half-maximal effect
# Procedure, shortened: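 Parallel cytotoxicity test: VDR-UAS-bla HEK 293T, 3 nM (final) 1-alpha,25-dihydroxyvitamin D3 with test compound, 16 h, 37C. Endpoint is CellTiter-Glo luminescence in the same wells.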
# [2] = qHTS assay to identify small molecule agonists of the NFkB signaling pathway (AID 1159509; active = well fitted curve in the direction sought with a large enough effect in the signal ratio in the repeat runs, not every such curve was filed as active; the % refers to the signal ratio; also: series mostly up to about 61 µM)
# Procedure, shortened: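 Beta-lactamase reporter assay run in quantitative high-throughput format on an NF-kB-responsive ME-180 line, with 5 hr compound treatment and a FRET-based blue/green fluorescence readout.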
# [3] = qHTS assay to identify small molecule agonists of the AP-1 signaling pathway - cell viability counter screen (AID 1159525; calls by dose curve; also: nearly all actives have a fitted effect of over 55% in size)
# Procedure, shortened: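 Same-well cytotoxicity counter screen of the Tox21 10K library in ME-180 cells. The readout is ATP-dependent luminescence after 5 h compound treatment. Data are normalised to DMSO and tetra n-octyl ammonium bromide controls.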
# [4] = qHTS assay to identify small molecule antagonists of the retinoid acid receptor (RAR) signaling pathway - cell viability counter screen (AID 1159551); also: nearly all actives have a fitted effect of over 35% in size
# Procedure, shortened: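 ATP-based viability, C3RL4 cells, 6 h at 37 C with 1 uM final retinol co-added after compound; luminescence read 30 min post CellTiter-Glo, RT.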
# [5] = qHTS assay to identify small molecule agonists of the retinoic acid receptor (RAR) signaling pathway (AID 1159553); also: potency is read from the fitted curve at half-maximal effect
# Procedure, shortened: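 Quantitative high-throughput format: the Tox21 10K library was tested on C3RL4 RARE-luciferase cells for 6 hr at 37 C and 5% CO2, with luminescence measured after a 30 min room-temperature reagent step.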
# [6] = qHTS assay to identify small molecule antagonists of the estrogen related receptor (ERR) signaling pathway - cell viability counter screen (AID 1224818);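 also: series mostly up to about 46 µM; viability measured after 17.5 h of compound exposure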
# Procedure, shortened: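 Quantitative high-throughput viability counter screen in ERR cells. Compounds (DMSO) incubated 17.5 h at 37 C; read-out was CellTiter-Fluor fluorescence.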
# [7] = qHTS assay to identify small molecule antagonists of the estrogen related receptor signaling pathway with the pleiotropic PPARgamma coactivator (PGC) cell viability counter screen (AID 1224822; also: series mostly up to about 46 µM)
# Procedure, shortened: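 Cytotoxicity in the PGC/ERR cell line is assessed with CellTiter-Fluor, read as fluorescence intensity 30 min after reagent addition, following 17.5 h compound treatment at 37 C.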
# [8] = qHTS assay to identify small molecule agonists of the vitamin D receptor (VDR) signaling pathway - cell viability counter screen (AID 743224); also: nearly all actives have a fitted effect of over 50% in size; also: potency is read from the fitted curve at half-maximal effect
# Procedure, shortened: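 Compounds were pin-transferred onto VDR-bla cells plated 4 h earlier; following 16 h incubation at 37C, cell viability was quantified by CellTiter-Glo luminescence after 30 min at room temperature.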
# [9] = qHTS assay to identify small molecule agonists of the NFkB signaling pathway - cell viability counter screen (AID 1159515; calls by dose curve; also: series mostly up to about 61 µM; nearly all actives have a fitted effect of over 55% in size)
# Procedure, shortened: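 Parallel cytotoxicity counter screen in ME-180 cells carrying an NFkB-response-element beta-lactamase reporter, 2,000 cells/well. Compound exposure lasted 5 hr at 37 C, 5% CO2. Cell viability was quantified by CellTiter-Glo luminescence.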
# [10] = qHTS assay to identify small molecule agonists of the endoplasmic reticulum stress response signaling pathway (AID 1159516; active = well fitted activation curve with a large enough effect in the signal ratio in the repeat runs, not every such curve was filed as active; the % refers to the signal ratio)
# Procedure, shortened: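 Using a HeLa line with an ESRE-driven beta-lactamase gene, agonist activity was measured by FRET substrate fluorescence (460 and 530 nm emission) after cells were treated with compounds for 5 hr at 37 C and 5% CO2.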
# [11] = qHTS assay to identify small molecule agonists of the endoplasmic reticulum stress response signaling pathway - cell viability counter screen (AID 1159517; calls by dose curve; also: nearly all actives have a fitted effect of over 50% in size; also: potency is read from the fitted curve at half-maximal effect)
# Procedure, shortened: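 Steps: seed 1,500 ESRE-bla HeLa cells per well; incubate overnight at 37 C, 5% CO2; add compounds in DMSO for 5 hr; run FRET substrate 2 hr RT; add CellTiter-Glo, wait 30 min, read luminescence.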
# [12] = qHTS assay to identify small molecule antagonists of the retinoid-related orphan receptor gamma (ROR-gamma) signaling pathway - cell viability counter screen (AID 1159520); also: nearly all actives have a fitted effect of over 50% in size
# Procedure, shortened: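 Tet-on ROR gamma CHO cells were given compounds for 2 hr, then doxycycline hyclate at 1 uM final, and incubated 16 hr at 37 C. Viability was measured as ATP content by CellTiter-Glo luminescence.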
# [13] = qHTS assay to identify small molecule agonists of the AP-1 signaling pathway (AID 1159526; calls by dose curve)
# [14] = qHTS assay to identify small molecule agonists of the RXR signaling pathway - cell viability counter screen (AID 1159529)
# Procedure, shortened: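 In this parallel viability measure, GeneBLAzer RXR-alpha HEK 293T cells (2% charcoal-stripped FBS) were given a 5 hr preincubation, treated with compounds 16 hr at 37 C, and read by CellTiter-Glo luminescence.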
# [15] = qHTS assay to identify small molecule antagonists of the retinoic acid receptor (RAR) signaling pathway (AID 1159552; also: nearly all actives have a fitted effect of over 50% in size; also: potency is read from the fitted curve at half-maximal effect)
# Procedure, shortened: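 C3RL4 RARE-luc cells, overnight plating; retinol 1 uM final added right after compound; 6 hr 37 C; luciferase read at 30 min RT.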
# [16] = biological target: Nuclear receptor ROR-gamma (Homo sapiens) (UniProt P51449); test: qHTS assay to identify small molecule antagonists of the retinoid-related orphan receptor gamma (ROR-gamma) signaling pathway (AID 1159521; also: nearly all actives have a fitted effect of over 50% in size; also: potency is read from the fitted curve at half-maximal effect)
# Procedure, shortened: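 Decreased RORE-driven luciferase luminescence indicates antagonism. Tet-on RORγ CHO cells received compound, then 1 uM final doxycycline 2 h later; signal read after 16 h incubation.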
# [17] = biological target: Retinoic acid receptor RXR-alpha (Homo sapiens) (UniProt P19793); test: qHTS assay to identify small molecule agonists of the RXR signaling pathway (AID 1159527; calls by dose curve; also: nearly all actives have a fitted effect of over 35% in size)
# Sequence of Retinoic acid receptor RXR-alpha (Homo sapiens) (P19793 whole entry, looked up): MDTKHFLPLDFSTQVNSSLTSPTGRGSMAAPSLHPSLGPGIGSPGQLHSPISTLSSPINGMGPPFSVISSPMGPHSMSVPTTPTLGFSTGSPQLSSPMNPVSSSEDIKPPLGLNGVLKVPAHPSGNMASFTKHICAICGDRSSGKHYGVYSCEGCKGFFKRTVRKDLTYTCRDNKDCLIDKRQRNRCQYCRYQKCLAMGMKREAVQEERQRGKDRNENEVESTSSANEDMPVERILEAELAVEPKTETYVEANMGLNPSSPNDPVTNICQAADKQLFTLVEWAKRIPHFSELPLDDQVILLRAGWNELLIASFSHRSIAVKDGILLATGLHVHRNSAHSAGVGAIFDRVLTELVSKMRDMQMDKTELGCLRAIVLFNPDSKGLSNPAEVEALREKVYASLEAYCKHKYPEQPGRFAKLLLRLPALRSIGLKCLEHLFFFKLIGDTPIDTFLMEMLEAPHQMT
# Procedure, shortened: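 16 hr incubation of compound-treated RXR-alpha-UAS-bla HEK 293T cells (2% charcoal-stripped FBS, 37 C) preceded a 2 hr room-temperature LiveBLAzer FRET substrate step and blue/green fluorescence measurement.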
# [18] = qHTS assay to identify small molecule antagonists of the estrogen related receptor (ERR) signaling pathway (AID 1224819)
# Procedure, shortened: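 ERR reporter cell line (NTP) plated at 2,000 cells/well, settled 6 h at 37C/5% CO2, then exposed to LOPAC compounds for 18 h at 37C. One-Glo luciferase luminescence read after 30 min at room temperature.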
# [19] = qHTS assay to identify small molecule agonists of the estrogen related receptor (ERR) signaling pathway (AID 1224820)
# Procedure, shortened: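 Following a 6 h settling period, 2,000 ERR cells per well receive DMSO-dissolved compounds by pin tool and incubate 18 h at 37 C; agonist activity is scored from One-Glo luminescence read 30 min post-addition.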
# [20] = qHTS assay to identify small molecule agonists of the estrogen related receptor signaling pathway with the pleiotropic PPARgamma coactivator (PGC) (AID 1224823)
# Procedure, shortened: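 In this quantitative high-throughput screen, an 18 h, 37 C treatment of PGC/ERR cells with compounds in DMSO preceded a One-Glo luminescence read taken after 30 min at room temperature.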
compound,measurement,setting,value
CC(C)(C)C(O)C(Oc1ccc(Cl)cc1)n1cncn1 (stereo not given),Potency,[1],inactive
same,outcome,[2],inactive
same,Potency,[3],inactive
same,Potency,[4],inactive
same,Potency,[5],inactive
same,outcome,[6],inactive
same,Potency,[7],inactive
CCc1ccc(C(=O)NN(C(=O)c2cc(C)cc(C)c2)C(C)(C)C)cc1,Potency,[8],inactive
same,Potency,[9],inactive
same,outcome,[10],inactive
same,Potency,[11],inactive
same,Potency,[12],inactive
same,Potency,[3],inactive
same,outcome,[13],inactive
same,Potency,[14],inactive
same,Potency,[4],inactive
same,Potency,[15],inactive
O=[N+]([O-])c1ccccc1CCl,Potency,[8],inactive
same,Potency,[1],inactive
same,outcome,[2],inactive
same,Potency,[11],inactive
same,Potency,[12],inactive
same,Potency,[16],inactive
same,Potency,[17],inactive
same,Potency,[14],inactive
same,Potency,[4],inactive
O=C(OC1CCCCC1)c1ccccc1C(=O)OC1CCCCC1,Potency,[8],46 µM (active)
same,Potency,[1],32.6 µM (active)
same,Potency,[9],inactive
same,outcome,[10],inactive
same,Potency,[11],inactive
same,Potency,[12],inactive
same,Potency,[3],inactive
same,outcome,[13],inactive
same,Potency,[4],inactive
O=C(CCl)c1ccc(Cl)cc1Cl,Potency,[8],inactive and 18.8 µM (active)
same,Potency,[1],inactive
same,outcome,[2],inactive
same,Potency,[11],10.7 µM (active)
same,Potency,[16],10.6 µM (active)
same,Potency,[3],inactive
same,Potency,[4],inactive
same,Potency,[15],1.88 µM (active)
COc1nn(CSP(=S)(OC)OC)c(=O)s1,outcome,[2],inactive
same,Potency,[4],inactive
same,outcome,[6],inactive
same,Potency,[7],inactive
CCCCc1c(C)nc(NCC)nc1OS(=O)(=O)N(C)C,Potency,[8],inactive
same,Potency,[1],inactive
same,Potency,[9],inactive
same,outcome,[10],inactive
same,Potency,[11],inactive
same,Potency,[12],inactive
same,Potency,[3],inactive
same,outcome,[13],inactive
same,Potency,[14],inactive
same,Potency,[4],inactive
same,Potency,[15],inactive
COc1ccc(-c2ccccc2)cc1NNC(=O)OC(C)C,Potency,[8],57.2 µM (active)
same,Potency,[1],51 µM (active)
same,Potency,[9],inactive
same,outcome,[10],inactive
same,Potency,[11],inactive
same,Potency,[12],inactive
same,Potency,[3],inactive
same,outcome,[13],inactive
same,Potency,[14],inactive
same,Potency,[4],inactive
same,Potency,[15],inactive
same,Potency,[5],inactive
CC(=O)[C@H]1CC[C@H]2[C@@H]3CC[C@H]4C[C@](C)(O)CC[C@]4(C)[C@H]3CC[C@]12C,Potency,[8],inactive
same,Potency,[1],inactive
same,Potency,[9],inactive
same,outcome,[10],inactive
same,Potency,[11],inactive
same,Potency,[12],inactive
same,Potency,[3],inactive
same,Potency,[17],inactive
same,Potency,[14],inactive
same,Potency,[4],inactive
same,outcome,[6],inactive
same,outcome,[18],inactive
same,outcome,[19],inactive
same,Potency,[7],inactive
same,outcome,[20],inactive
CC(Cl)Cl,Potency,[8],inactive
same,Potency,[1],inactive
same,outcome,[2],inactive
same,Potency,[11],inactive
same,Potency,[16],inactive
same,Potency,[3],inactive
same,outcome,[13],inactive
same,Potency,[17],inactive
same,Potency,[4],inactive
same,Potency,[15],inactive
same,Potency,[5],inactive
C=CCOC(C)=O,Potency,[8],inactive
same,Potency,[1],inactive
same,outcome,[2],inactive
same,Potency,[16],inactive
same,Potency,[3],inactive
same,outcome,[13],inactive
same,Potency,[4],inactive
same,Potency,[15],inactive
same,Potency,[5],75.9 µM (active)

# From PubChem BioAssay (Tox21)
